Compound activity: PubChem, The Scripps Research Institute Molecular Screening Center
Rows were chosen to be rich in hits. Some 3.4% of all compounds tested hit in one or more screens of this group.
TEAD-YAP block: TEAD-YAP interaction inhibition; inhibition, % at 9.12 µM; AID 1259422; HEK-TIYL cells, TEAD-Gal4/YAP UAS-luciferase luminescence; 640,000 compounds, 1.4% hits; in the data active means inhibition above about 32%;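 further: 0% = median of test compound wells and 100% = reference inhibitor wells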
FBW7 activator: activators of human E3 ligase FBW7 | Q969H0 | AlphaScreen FBW7–phospho-cyclin E peptide binding, activator screen | normalized activity (activation), % at 26.1 µM | 650,000 compounds, 0.13% hits | AID 1259310; in the data active means normalized activity above about 1.9%;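 further: purified mutant Fbw7 with reduced substrate affinity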
MITF inh: blocks human microphthalmia-associated transcription factor; 650,000 compounds, 0.91% hits; inhibition, % at 2.6 µM; AlphaScreen MITF homodimerization, bead proximity signal; in the data active means inhibition above about 50%;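 further: 0% = vehicle wells with protein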
GPR151 ag: activates the human receptor GPR151. Q8TDV0. 650,000 compounds, 1% hits. PathHunter beta-arrestin GPR151 cells, luminescence. activation, % at 11.2 µM; in the data active means activation above about 4.9%;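 further: 0% = median of compound wells and 100% = cells with positive control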
Target sequence (Q8TDV0 whole entry, looked up): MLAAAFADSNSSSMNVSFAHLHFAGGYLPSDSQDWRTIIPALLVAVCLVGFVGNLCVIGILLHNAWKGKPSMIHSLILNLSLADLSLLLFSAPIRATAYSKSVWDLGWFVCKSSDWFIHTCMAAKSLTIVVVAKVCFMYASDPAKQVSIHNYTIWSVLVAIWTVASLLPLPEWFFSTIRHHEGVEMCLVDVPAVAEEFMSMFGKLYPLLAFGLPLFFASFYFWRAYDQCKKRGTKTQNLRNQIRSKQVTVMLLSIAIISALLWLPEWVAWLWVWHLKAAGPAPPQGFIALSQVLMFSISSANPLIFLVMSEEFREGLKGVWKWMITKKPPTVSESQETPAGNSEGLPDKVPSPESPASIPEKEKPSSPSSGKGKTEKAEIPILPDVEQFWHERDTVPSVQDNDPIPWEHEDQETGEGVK
* = called active by the depositor.

SMILES | TEAD-YAP block | FBW7 activator | MITF inh | GPR151 ag
Cc1ccc(N(C(=O)C(Cl)(Cl)Cl)C2C=CS(=O)(=O)C2)cc1 (configuration not stated) | -2 | 0 | 8 | 1
COc1ccc(/C=C2/SC(=Nc3ccc(F)cc3)NC2=O)c(OC)c1 | 42* | 0 | 7 | 4
Cc1cc(/C=C2\NC(=O)N(Cc3ccc(Cl)cc3)C2=O)c(C)n1-c1ccccc1F | -2 | 0 | 15 | -1
CC(=O)C1=C(c2ccc3c(c2)CCCC3)N(C(C)=O)n2cnnc2S1 | 38* | 0 | 9 | 2
COc1ccc(-c2cc(C(F)(F)F)n3ncc(C(=O)NCc4ccccc4)c3n2)cc1 | 12 | 0 | 15 | 4
COc1ccccc1NC(=O)c1sc(C)nc1C | -2 | 0 | 8 | 0
CCOC(=O)C1=C(C)N=c2s/c(=C\c3c(F)cccc3Cl)c(=O)n2C1c1cccc([N+](=O)[O-])c1 (configuration not stated) | 4 | 0 | 7 | 0
Cc1[nH]c2ccccc2c1C(Nc1nccs1)c1ccc(F)cc1 (configuration not stated) | -28 | 0 | 4 | 0
Nc1nc(Nc2ccncn2)nc2c1ncn2-c1ccccc1 | -10 | 4.2* | -4 | 0
COc1ccc(C(=O)c2ccc(Br)c([N+](=O)[O-])c2)cc1C | 65* | 0 | 1 | 3
c1ccc(Nc2nc(NCCN3CCOCC3)c3ncn(-c4ccsc4)c3n2)cc1 | 55* | 0 | -1 | 1
CC(C)CC(=O)Nc1ccc(S(=O)(=O)N2CCC(c3nc4ccccc4[nH]3)CC2)cc1 | 34* | 0 | 20 | 1
COc1cccc(C2=CC(c3ccccc3F)n3nnnc3N2)c1 (configuration not stated) | 44* | 0 | 15 | 1
COc1cccc(NC(=O)c2cnc(N3CCN(c4ncccn4)CC3)c3ccccc23)c1 | 20 | 0 | 1 | -1
COc1ccc(/C(C)=N\NC(=O)c2ccccc2O)c(OC)c1 | 85* | 0 | -3 | -3
CN(C)C(=O)CN(C#N)c1nc(Cl)nc(N(C)C)n1 | 10 | 0 | 12 | 1
COc1ccccc1OCC(=O)N1CCCC1 | -2 | 0 | -6 | 0
CCCOC(=O)C1=C(C)NC2=C(C(=O)CC(c3ccc(OC)c(OC)c3)C2)C1c1cccc(C)c1 (configuration not stated) | 33* | 0 | -10 | 2
CC1CCN(S(=O)(=O)c2ccc(NC(=O)CC(C)(C)C)cc2)CC1 | 11 | 0 | 1 | 1
Cc1ccc(C)c(CN(CCCN(C)C)CCCN(C)C)c1 | 17 | 0 | 26 | 2
O=C(NCc1ccccc1)C(c1ccccc1)N(Cc1cccs1)C(=O)c1cnccn1 (configuration not stated) | 34* | 0 | 3 | -1
CCN1C=C/C(=C/C=c2/s/c(=C\c3sc(-c4ccccc4)c(-c4ccccc4)[n+]3CC)n(CC)c2=O)c2ccccc21 | 8 | 2.0* | -58 | -1
O=C1C=CC(=O)N1CCCCCCN1C(=O)C=CC1=O | 41* | 0 | 2 | -2
Cc1cc(C)n(CCc2nc3c4ccccc4nc(=S)n3[nH]2)n1 | 49* | 0 | 7 | 0
C=CCNC(=O)CCCn1c(=S)[nH]c2cc3c(cc2c1=O)OCO3 | -1 | 0 | 7 | -2
SMILES | TEAD-YAP block | FBW7 activator | MITF inh | GPR151 ag
N#CC1=C(N)Oc2n[nH]c(-c3ccc(Br)cc3)c2C1c1ccc(O)cc1 (configuration not stated) | -7 | 0 | -4 | 0
Cc1nnc(N/N=C/c2ccccc2)[nH]c1=O | -4 | 0 | -7 | 0
O=c1c(Cl)c(NCCO)cnn1C12CC3CC(CC(C3)C1)C2 | 11 | 0 | 7 | 0
O=C(N/N=C/c1cc(Br)ccc1F)c1cccs1 | -50 | 0 | -2 | 0
NC(=O)NC(=O)COC(=O)c1ccc([N+](=O)[O-])s1 | -4 | 0 | -3 | 3
O=C(/C=C/Nc1ccc(Br)cc1F)c1ccco1 | 43* | 0 | -7 | -2
COc1ccc(-c2nc(NCc3cccc(C(F)(F)F)c3)c3[nH]cnc3n2)cn1 | 6 | 0 | 1 | 0
CCOc1cc(CN2CCN(Cc3cccc(C)c3)CC2)ccc1OC | 5 | 0 | 14 | -1
Cc1cc(NCCN(C(C)C)C(C)C)nc(Oc2ccccc2)n1 | 64* | 0 | -2 | 1
O=C(NCCc1nc(-c2ccccc2)cs1)c1cccc(C(=O)NCCc2nc(-c3ccccc3)cs2)c1 | 48* | 0 | -3 | 1
Oc1c(CN2CCCCCC2)cc(Cl)c2cccnc12 | 51* | -1 | 46 | -1
OCC#CCSc1ncnn1-c1ccccc1 | 0 | 7.2* | 12 | 1
O=C(/C=C/Nc1ccc(F)cc1F)c1ccco1 | 64* | 0 | 3 | -2
Clc1cccc(/C=N/Nc2ncnc3nc[nH]c23)c1 | 58* | 0 | 4 | -5
O=C(Nc1ccc(O)cc1)c1cc2ccccn2n1 | 56* | 0 | 6 | -3
COc1cc(C2Nc3ccccc3NC3=C2C(=O)CC(c2ccccc2Cl)C3)ccc1O (configuration not stated) | 51* | 0 | 5 | -1
O=S(=O)(c1ccc(Cl)s1)N1CCc2ccccc2C1 | 41* | 0 | 3 | 5
CCOC(=O)C1=C(C)Nc2ncnn2C1c1cc(Br)c(OC)c(OC)c1 (configuration not stated) | 50* | 0 | -4 | -2
CCC/C(O)=C1\C(=O)CC(C)(C)CC1=Nc1ccc(OC)cc1OC | 55* | 0 | 17 | 0
Cc1ccc(C)n1-c1ccc(C(=O)NCC(=O)O)cc1 | 15 | 0 | 66* | 0
Cc1ccn2cc(-c3ccc(I)cc3)nc2c1 | 79* | 0 | 6 | -5
COc1cc(Nc2nc(-c3c(C)noc3C)nc3c2ncn3Cc2ccc(C(F)(F)F)cc2)cc(OC)c1OC | 52* | 0 | 6 | 2
Clc1ccccc1CN1CCN(c2ncccn2)CC1 | -4 | 0 | 21 | 0
CC(=O)Oc1ccc2cc(-c3ccc4c(c3)OCCO4)c(=O)oc2c1 | 63* | 0 | 10 | -4
Cc1cc(=O)n2nc(N3CCCC(C(=O)N4CCN(c5ccccc5)CC4)C3)sc2n1 (configuration not stated) | 2 | 0 | 10 | 0
COc1ccc(Cn2c(SCc3cc(C(C)=O)ccc3OC)nc3ccsc3c2=O)cc1 | 13 | 1 | 13 | -2
COc1cc(NC(=O)c2cncc(-c3cccs3)c2)cc(OC)c1OC | 39* | 0 | 7 | 0
C=CCNC(=O)C1CCC(=O)N1C(C)C (configuration not stated) | -1 | 2.1* | -7 | 0
CCOc1ccc(Nc2c(C(=O)N3CCOCC3)cnc3ccccc23)cc1 | 42* | 0 | -4 | 0
CC(=O)NC(c1ccc(Cl)cc1Cl)c1cc(Cl)c2cccnc2c1O (configuration not stated) | 20 | 0 | 4 | 0
